The list is not random: actives were taken first. Their share in the collection is about 19%.
IL-1B inflam inh: inflammasome signaling inhibition, IL-1 beta readout; THP-1 LPS/ATP IL-1B secretion, AlphaLISA, 16 h; stronger effect = lower value; activity change, % at 57.5 µM; 4.7% of 360,000 active; AID 743279; in the data active means activity change below about -50%; inconclusive means mostly about -30% to -49%
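THP-1 cells pretreated 1 hr with compounds (up to 57.5 uM final), then stimulated with LPS (250 ng/mL final) plus ATP (1.25 mM final); secreted IL-1B measured by AlphaLISA after 16 hr, decreased signal indicating inhibition.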
TDP1 cell noCPT: qHTS for Inhibitors of human tyrosyl-DNA phosphodiesterase 1 (TDP1): qHTS in cells in absence of CPT; AID 686978, 2013; Potency, µM (top dose mostly 46.2 µM), usual class: inhibitors; DT40 Tdp1-/- hTDP1 cells, no CPT, ATP luminescence, 48 h; 15% of 420,000 active; further: nearly all actives have a fitted effect of over 55% in size
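Readout: luminescence from CellTiter-Glo after 30 min in the dark at RT. Cells: DT40 Tdp1-/- with stable hTDP1, 400/well. Exposure: compounds alone, ≥48 hr, 37 °C.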
HT1080-NT tox: kills 2HG-producing HT-1080-NT fibrosarcoma cells; HT-1080-NT fibrosarcoma viability, CellTiter-Glo ATP luminescence, 48 h; Potency, µM (series often up to 46.1 µM), most hits filed as cytotoxic; 1.6% of 360,000 active;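 further: NT is the 2HG producing partner of a matched IDH1 knockdown line; nearly all actives have a fitted effect of over 55% in size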
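Read-out is CellTiter-Glo luminescence after 10 minutes at room temperature, following 48 hours' compound treatment of HT-1080-NT cells (750 cells/well, RPMI, 5% FBS, 37 degrees C).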
TDP1 cell CPT: growth inhibition of DT40 Tdp1-/-;hTDP1 cells with camptothecin (screen for TDP1 inhibitors); chicken DT40 Tdp1-/-;hTDP1 cells + 20 nM CPT, ATP luminescence, 48 h; Potency, µM (doses to about 46.2 µM), usual class: inhibitors; 12% of 420,000 active; AID 686979; further: nearly all actives have a fitted effect of over 55% in size
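Cell growth measured by CellTiter-Glo luminescence after a minimum 48 h, 37 C compound exposure with 20 nM CPT in Tdp1-knockout DT40 cells stably expressing hTDP1, seeded 400/well; qHTS titration format.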
HT1080 IDH1KD tx: toxicity to HT-1080 IDH1 knockdown cells (counter line); HT-1080 IDH1 knockdown viability, ATP luminescence, 48 h; 2% of 360,000 active; Potency, µM (doses to about 46.1 µM), actives largely listed as cytotoxic
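HT-1080-IDH1KD cells (IDH1 knocked down), 750/well in RPMI with 5% FBS, treated with compound 48 h at 37 degrees C. Viability by CellTiter-Glo luminescence, normalised to DMSO and no-cell wells; concentration-response curves classed.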
uPA generation: inhibitors of cell surface uPA generation; cell surface uPA generation assay, qHTS; Potency, µM (top dose mostly 38.3 µM), most hits filed as inhibitors; 0.31% of 330,000 active; AID 540303; active means well fitted inhibition curve with a large enough effect; inconclusive means small, poorly fitted or top-dose-only effect; inactive means no such curve, though single readings can be large or run the other way; tested in mouse RAW 264.7 cells; further: nearly all actives have a fitted effect of over 55% in size
Of the large screens only hits and unclear results are named; the others gave an inactive call. Unless noted, the call rests on the fitted dose curve; in most records, active means well fitted curve in the direction sought with a large enough effect; inconclusive means small, poorly fitted or top-dose-only effect, or another doubt; inactive means no such curve, though single readings can be large; an effect the other way counts as inactive or inconclusive.

CCOc1ccc(CC(=O)N2CCN=C2SC)cc1	none
O=C(NCCCN1CCN(c2ccccc2F)CC1)Nc1ccc(F)cc1	TDP1 cell noCPT inconclusive, TDP1 cell CPT inconclusive
C=C(C)COc1ccc2c(c1)CCC1C2CCC2(C)C(=O)C(=NO)CC12 (configuration not stated)	IL-1B inflam inh -99.3, TDP1 cell noCPT inconclusive, TDP1 cell CPT 16.4µM, HT1080 IDH1KD tx inconclusive
N=c1n(CC(=O)c2ccc([N+](=O)[O-])cc2)c2ccccc2n1Cc1ccccc1Cl	IL-1B inflam inh -60, TDP1 cell noCPT 2.9µM, TDP1 cell CPT 2.9µM
O=C(COC(=O)c1ccccc1SCC(=O)N1CCCC1)NCc1ccc(F)cc1	none (no result: uPA generation)
O=C(NCc1ccccc1)C1=C[C@H](c2csc3ccccc23)C[C@H](OCc2ccc(CO)cc2)O1	IL-1B inflam inh -52.2, TDP1 cell noCPT inconclusive, HT1080-NT tox inconclusive, TDP1 cell CPT inconclusive, uPA generation inconclusive
COc1ccc(OC)c(-c2nn(-c3ccccc3)cc2C(=O)NC2(C)CCS(=O)(=O)C2)c1 (configuration not stated)	none (no result: uPA generation)
Cc1[nH]c2ccccc2c1C(=O)CSc1nccc(=O)[nH]1	none
C#CCNC(=O)C1=C[C@H](c2csc3ccccc23)C[C@H](OCc2ccc(CO)cc2)O1	TDP1 cell noCPT 16.4µM, TDP1 cell CPT inconclusive
CCc1ccc2[nH]c(=O)c(CN(Cc3ccccc3OC)C(=O)Nc3ccccc3OC)cc2c1	IL-1B inflam inh -60.3, TDP1 cell noCPT 23.1µM, TDP1 cell CPT 18.4µM (no result: uPA generation)
O=S(=O)(N/N=C/c1ccccc1F)c1ccccc1	TDP1 cell noCPT 23µM, TDP1 cell CPT 18µM
Cc1cccc(C)c1-n1nnnc1C1c2ccccc2C(=O)N1C1CC1 (configuration not stated)	HT1080 IDH1KD tx inconclusive (no result: uPA generation)
Cc1ccc(NC2=C(c3ccc(C(F)(F)F)cc3)C(=O)c3ccccc32)cc1C	TDP1 cell noCPT inconclusive, TDP1 cell CPT 20.6µM (no result: IL-1B inflam inh, HT1080-NT tox, HT1080 IDH1KD tx, uPA generation)
CNS(=O)(=O)c1cccc2nsnc12	TDP1 cell noCPT 0.0073µM
COc1ccc(-c2csc(NC(=O)CS(=O)(=O)c3ccccc3)n2)cc1	TDP1 cell noCPT 23µM, TDP1 cell CPT inconclusive
COc1cc(CNCCc2ccccc2F)ccc1OCc1ccc(Cl)nc1	TDP1 cell noCPT 23µM, HT1080-NT tox inconclusive, TDP1 cell CPT 15µM, HT1080 IDH1KD tx inconclusive
CCC(C)(C)NC(=O)C(c1sccc1C)N(Cc1ccco1)C(=O)c1csnn1 (configuration not stated)	TDP1 cell noCPT 16µM, TDP1 cell CPT 16µM
CCN(CC(=O)NCc1cccs1)C(=O)c1ccccc1Cl	none
Cc1nc(SC(C)C(=O)Nc2ccccc2C)cc(-c2ccccc2)n1 (configuration not stated)	TDP1 cell noCPT 21µM, TDP1 cell CPT 15µM (no result: IL-1B inflam inh, HT1080-NT tox, HT1080 IDH1KD tx, uPA generation)
CS(=O)(=O)Cc1ccc(C(=O)N2CCN(C(=O)c3cccs3)CC2)cc1	none
C/C(=N\Nc1ccccn1)c1ccc(N2CCOCC2)cc1	TDP1 cell noCPT inconclusive, TDP1 cell CPT inconclusive
CCn1c(=O)c2sccc2n2c(CCCC(=O)NCc3cccnc3)nnc12	none
CC1=NN(c2ccccc2)C(=O)C1N=Nc1ccc(N)cc1 (configuration not stated)	TDP1 cell noCPT 10.3µM, TDP1 cell CPT 14.6µM, HT1080 IDH1KD tx 23.1µM
O=C1CC2(CCCC2)Oc2ccccc21	none
C(=NOCCc1ccccc1)c1ccccn1	none
CC(=O)N1CCN=C1SCc1ccc(C)cc1	none
COc1ccc(S(=O)(=O)NC(=O)C2(C)CCN2C(=O)Cc2ccc(C(C)(C)C)cc2)cc1 (configuration not stated)	none (no result: uPA generation)
COc1ccccc1CCNC(=O)Cc1c(C)c2c(O)cc(C)cc2oc1=O	TDP1 cell CPT inconclusive (no result: IL-1B inflam inh, HT1080-NT tox, HT1080 IDH1KD tx, uPA generation)
Cc1ccc(OCC(=O)NNC(=O)c2ccc(NC(=O)C3CC3)cc2)c(C)c1	none
CCN(CC)S(=O)(=O)c1cc(NC(=O)COc2ccc(C#N)cc2OC)ccc1C	TDP1 cell noCPT 23.1µM, TDP1 cell CPT 20.6µM
Cc1ccc(OCc2cc(C(=O)NC3CCc4ccccc43)no2)cn1 (configuration not stated)	TDP1 cell noCPT 13µM, TDP1 cell CPT 18µM
O=C(O)c1ccc(S(=O)(=O)c2ccc([N+](=O)[O-])cc2[N+](=O)[O-])cc1	TDP1 cell noCPT inconclusive, TDP1 cell CPT 21µM, uPA generation inconclusive
COc1ccc(N/C=C(\C#N)c2nc3ccccc3n2C)c(OC)c1	TDP1 cell noCPT 23µM, TDP1 cell CPT inconclusive
Cn1cccc1C(=O)NC(=O)COC(=O)c1ccc(S(C)(=O)=O)c([N+](=O)[O-])c1	IL-1B inflam inh -95.4, TDP1 cell noCPT 4.47µM, HT1080-NT tox inconclusive, TDP1 cell CPT 3.98µM, HT1080 IDH1KD tx inconclusive
CCCCn1nnnc1C(CC)N1CCN(C/C=C/c2ccccc2)CC1 (configuration not stated)	TDP1 cell noCPT inconclusive, TDP1 cell CPT inconclusive (no result: uPA generation)
CCc1ccc(NC(=O)CSc2n[nH]c(=O)n2C2CC2)cc1	none
Cc1cccc(NC(=S)NNC(=S)NCc2ccccc2)c1	HT1080 IDH1KD tx inconclusive (no result: uPA generation)
COc1ccc(-c2csc(NC(=O)C3CCCO3)n2)cc1 (configuration not stated)	TDP1 cell noCPT 21µM, TDP1 cell CPT inconclusive
